Sampled rows, rich in hits. Any-hit rate of the full collection: about 19%.
BCR signal inh = chronic active BCR signaling inhibition; ABC-DLBCL IkBa-CBG/CBR reporter, luminescence ratio, 4 h; Potency, µM (series often up to 46.1 µM), for inactives: top-dose activity change, negative = inhibition, actives largely listed as inhibitors; 340,000 tested, 0.05% active; AID 493014; active = well fitted inhibition curve with a large enough effect in the signal ratio, with a control signal flat, not every such curve was filed as active; inconclusive = small, poorly fitted or top-dose-only effect, or effect the other way, or a change in a side signal; the % refers to the signal ratio;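 also: potency is read from the fitted curve at half-maximal effect; plate controls were basal doxycycline-induced cells for no effect and cells given 10 µM MG132 for full effect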
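TMD8 human ABC-DLBCL cells with doxycycline-inducible IκBα–green luciferase fusion and unfused red luciferase, in 0.5% FBS medium; compounds up to 46 uM, 4 h at 37C. Green/red luminescence ratio, filter-overlap corrected, fitted to concentration-response curves.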
MCF10A rereplic = DNA re-replication induction in MCF 10a cells; MCF 10A DNA re-replication, Hoechst nuclear intensity, 48 h; 350,000 tested, 2.9% active; Potency, µM (series often up to 46.1 µM), without a hit: top-dose activity, positive = re-replication, usual class: activators; also: potency is read from the fitted curve at half-maximal effect; % of control where 0% means no effect; nearly all actives have a fitted effect of over 50% in size
SW480 rereplic = induces DNA re-replication in SW480 colon adenocarcinoma cells. SW480 DNA re-replication, Hoechst DNA content imaging, 48 h. Potency, µM (series often up to 46.1 µM), for inactives: at the highest dose re-replication activation, most hits filed as activators. 340,000 tested, 1.8% active. AID 624297; also: potency is read from the fitted curve at half-maximal effect; % of control where 0% means no effect; nearly all actives have a fitted effect of over 55% in size
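Compounds, transferred as 23 nL by pin tool, were incubated with cells for 48 hr; DNA content per nucleus was then quantified by Hoechst staining and fluorescence plate imaging.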
IL1B secr inh = inflammasome signaling inhibition, IL-1 beta readout | THP-1 LPS/ATP IL-1B secretion, AlphaLISA, 16 h; stronger effect = lower value | activity change, % at 57.5 µM | 360,000 tested, 4.7% active | AID 743279; in the data active = activity change below about -50%; inconclusive = mostly about -30% to -49%; also: % is scaled to controls: 0 for no effect and ±100 for the full control effect
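Secreted IL-1B measured by AlphaLISA bead assay after 16 h compound exposure of THP-1 cells; compounds (final up to 57.5 uM) added 1 h before LPS (250 ng/mL) and ATP (1.25 mM) stimulation; lower signal means less secretion.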
TDP1 cell CPT = DT40-hTDP1 cell growth loss with CPT; Potency, µM (titrated, usually from 46.2 µM), for the others: top-dose activity change, negative = growth inhibition, hits mostly inhibitors; chicken DT40 Tdp1-/-;hTDP1 cells + 20 nM CPT, ATP luminescence, 48 h; 420,000 tested, 12% active; AID 686979; also: potency is read from the fitted curve at half-maximal effect; % is scaled to controls: 0 for no effect and ±100 for the full control effect; nearly all actives have a fitted effect of over 55% in size
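Cell growth measured by CellTiter-Glo luminescence after a minimum 48 h, 37 C compound exposure with 20 nM CPT in Tdp1-knockout DT40 cells stably expressing hTDP1, seeded 400/well; qHTS titration format.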
DT40 TDP1 no CPT = qHTS for Inhibitors of human tyrosyl-DNA phosphodiesterase 1 (TDP1): qHTS in cells in absence of CPT | DT40 Tdp1-/- hTDP1 cells, no CPT, ATP luminescence, 48 h | Potency, µM (top dose mostly 46.2 µM), for inactives: at the top dose activity change, negative = growth inhibition, usual class: inhibitors | 420,000 tested, 15% active | AID 686978, 2013; also: potency is read from the fitted curve at half-maximal effect; % is scaled to controls: 0 for no effect and ±100 for the full control effect; nearly all actives have a fitted effect of over 55% in size
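Camptothecin absent (DMSO only). Human TDP1-complemented DT40 knockout cells, 400 cells/well, 37 °C for minimum 48 hr; ATP measured via CellTiter-Glo, 30 min dark incubation, luminescence.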
* marks the source's active call; other numbers are inactive results; ? = inconclusive; . = not tested or not shown; [ ] = another dose, or the depositor's remark. Unless noted, calls follow the shape of the dose curve; as a rule, active = well fitted curve in the direction sought with a large enough effect; inconclusive = small, poorly fitted or top-dose-only effect, or another doubt; inactive = no such curve, though single readings can be large; an effect the other way counts as inactive or inconclusive.

SMILES	BCR signal inh	MCF10A rereplic	SW480 rereplic	IL1B secr inh	TDP1 cell CPT	DT40 TDP1 no CPT
O=C1C=CC(=Nc2ccc(F)cc2)O1	.	18µM*	?	-51*	2.3µM*	4.6µM*
Cc1cccc(-n2c(C)cc(/C=C3\NC(=O)NC3=O)c2C)c1	-9%	16µM*	?	.	?	?
CCc1nc2ccc(C(=O)NCCc3ccccn3)cn2c1N(CCC(C)C)CCN(C)C	.	.	.	-9	-23%	?
COc1ccc(C(=O)NCc2c(C)nn(Cc3ccccc3)c2C)cc1S(=O)(=O)N1CCOCC1	?	15µM*	?	-10	10µM*	?
Cc1nc2c(c(=O)c3ccccc3n2C)c(=O)n1-c1ccc(F)cc1	6%	-1%	?	0	-5%	?
Cc1cc(C)n(-c2ccc(C(=O)N3CCC(CO)(Cc4ccccc4)CC3)cc2)n1	-2%	-2%	-4%	0	16µM*	?
COc1ccc([N+](=O)[O-])cc1NCc1ccccc1C	2%	5.8µM*	?	-16	-20%	-27%
CN(C)CCN(C)C1CN(Cc2ccc([N+](=O)[O-])cc2)S(=O)(=O)C1 (configuration not stated)	.	.	.	-8	-7%	-11%
CCOC(=O)c1cccc(NC(=O)CCn2nc(C)c3c(C)n(-c4ccccc4)nc3c2=O)c1	.	.	.	.	-10%	-4%
O=C(CSc1nc2ccccc2[nH]1)Nc1ccc2c(c1)OCCO2	-8%	4%	-10%	1	?	-17%
C[C@@H]1CN([C@H](C)CO)C(=O)CCCn2nncc2CO[C@H]1CN(C)CC1CC1	.	.	.	1	3%	-2%
O=S(=O)(c1cnccc1N1CCN(CCO)CC1)N1CCCCC1	-1%	4%	-2%	12	13%	4%
CCOc1ccc2oc(C(=O)N(Cc3nnc(-c4ccccc4Cl)o3)C3CC3)c(C)c2c1	-15%	13%	-2%	-4	?	23µM*
COC(=O)[C@]1(Cc2ccccc2)N[C@H](CN(C)C(=O)Nc2ccc(F)cc2)[C@@H]2C(=O)N(Cc3ccccc3)C(=O)[C@@H]21	-3%	-3%	?	-20	?	15µM*
CC(C)c1ccc(NC2CCCN(C(=O)c3ccsc3)C2)cc1 (configuration not stated)	?	26%	8%	?	23µM*	18µM*
CCOc1cc(CNCc2cccnc2)ccc1OCC(=O)NC(C)(C)C	0%	-6%	-99%	-12	-15%	-18%
NS(=O)(=O)c1ccc(CCNC(=O)c2ccc3nccnc3c2)cc1	5%	-3%	-3%	44	-8%	-23%
CCCCNC(=O)CSc1nc2n[nH]c(C)c2c(=N)n1-c1ccccc1CC	?	.	.	.	15µM*	10µM*
O=C1c2ccccc2S(=O)(=O)c2cc(C(=O)N3CCN(c4ncccn4)CC3)ccc21	.	-4%	-6%	-22	?	.
O=C(COc1cccc(NC(=O)c2ccccc2)c1)c1ccc(F)cc1	1%	3%	2%	-6	?	-49%
Cn1ccnc1SCC(=O)NC1CCCCC1	4%	16%	-3%	43	1%	9%
CN(C)c1ccc(/C=N/NC(=O)CN(c2cccc(Cl)c2)S(C)(=O)=O)cc1Br	13%	8%	-6%	-50*	26µM*	16µM*
CC(=O)Oc1ccc(C2(C)CC(C)(C)NC(=S)N2C)c(OC(C)=O)c1 (configuration not stated)	8%	1.3µM*	19%	0	-9%	3%
CCCOc1ccc(C2C3=C(Nc4nc(N)[nH]c(=O)c42)c2ccccc2C3=O)cc1 (configuration not stated)	-1%	3%	-13%	-55*	?	?
CN(Cc1nc(Cc2ccccc2F)no1)Cc1cccc2ncccc12	6%	4%	?	-108*	?	16µM*
SMILES	BCR signal inh	MCF10A rereplic	SW480 rereplic	IL1B secr inh	TDP1 cell CPT	DT40 TDP1 no CPT
O=C(Nc1cccc2ncccc12)c1ccco1	-13%	1%	-1%	3	6%	-4%
CC(C)CN1CC2(CCN(C(=O)c3cnccn3)CC2)C1	.	.	.	.	14%	3%
CCN/C=C(\C#N)S(=O)(=O)c1ccc(Br)cc1	-21%	-2%	-13%	0	4%	6%
CCOC(=O)N1CCN(C(=O)c2cc3cc(OC)c(OC)cc3[nH]2)CC1	-10%	-2%	-7%	-26	5%	8%
O=C(O)c1cccc(-n2nc(-c3ccc(Cl)c([N+](=O)[O-])c3)c3ccccc3c2=O)c1	?	1%	-8%	-69*	?	2%
Nc1nc(SCC(=O)N2CCOCC2)[nH]c(=O)c1-c1ccccc1	4%	12%	-8%	3	-26%	0%
O=S(=O)(NCc1ccccc1)c1ccc(NC(=S)NCc2ccco2)cc1	-13%	-2%	-3%	23	?	12µM*
CC(=O)c1ccc(NC(=O)COC(=O)CCC2CCCC2)cc1	-1%	7%	-3%	-3	-18%	-10%
CCc1nc2c(OCCn3cccc3)cccn2c1N(C)C(=O)C1CC1	.	.	.	-14	-22%	?
c1ccc2[nH]c(CSc3nnc(-c4ccncc4)o3)nc2c1	-17%	0%	5%[9.22 µM]	15	?	?
COc1ccc(C(=O)C2CCCN(Cc3c(O)cccc3OC)C2)cc1OC (configuration not stated)	-1%	0%	0%	-19	?	7.3µM*
C/C=C/c1ccc(OCCOCCOc2cccc3cccnc23)c(OC)c1	0%	?	-3%	0	23µM*	15µM*
COC(=O)CN1C(=O)C(O)(CC(=O)c2ccc(Br)cc2)c2ccccc21 (configuration not stated)	5%	9%	0%	12	?	?
Cc1nc(-c2ccc(S(=O)(=O)Oc3ccc(Cl)cc3Cl)s2)cs1	12%	?	?	-1	13µM*	18µM*
COc1ccc(OC(=O)c2nc(SCc3ccccc3F)ncc2Cl)cc1	.	.	.	.	-9%	-22%
Cc1ccc(C(C)C)cc1OCC(=O)NCCCn1ccnc1	8%	1.5µM*	17%	2	?	23µM*
O=C(CC1CCCC1)Nc1ccc(Br)cc1	7%	-1%	5%	-56*	-1%	-14%
c1ccc2c(c1)OCCOCCOCCOCCOc1ccccc1OCCOCCOCCO2	0%	3%	?	-4	15µM*	18µM*
